# Only some compounds are listed: those with a hit (about 7.1% of all), similar ones and a draw of the others.
# SW480 rerep: inducers of DNA re-replication in SW480 colon cancer cells; Potency, µM (highest dose often 46.1 µM), without a hit: at the top dose re-replication activation, usual class: activators; 340,000 compounds, 1.8% hits; AID 624297; SW480 DNA re-replication, Hoechst DNA content imaging, 48 h; further: % of control where 0% means no effect; nearly all actives have a fitted effect of over 55% in size
#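 DNA re-replication was detected as more nuclei of elevated Hoechst intensity after 48 hr exposure to compound (23 nL pinned per well of 250 cells).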
# MCF10A rerep: induces DNA re-replication in MCF 10a normal breast cells; Potency, µM (highest dose often 46.1 µM), for inactives: at the highest dose activity, positive = re-replication, most hits filed as activators; MCF 10A DNA re-replication, Hoechst nuclear intensity, 48 h; 350,000 compounds, 2.9% hits; AID 624296; further: % of control where 0% means no effect; nearly all actives have a fitted effect of over 50% in size
# A-T KAP1 phos: potential ataxia-telangiectasia treatment; 320,000 compounds, 0.19% hits; F2112 A-T fibroblasts, KAP-1 phosphorylation AlphaLISA; neocarzinostatin DNA damage 30 min before lysis; Potency, µM (doses to about 57.5 µM), inactives show at the highest dose activation, actives largely listed as activators; further: % of control where 0% means no effect; nearly all actives have a fitted effect of over 45% in size
#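 ATM-like activity read as KAP-1 phosphorylation via AlphaLISA donor/acceptor antibody pairs after lysis and 6 hr at 25C. Cells were ATM-null patient fibroblasts (F2112, hTERT), dosed 60 min, then exposed to the DSB inducer NCS for 30 min.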
# p53 reactivation: mutant p53 re-activation in reporter cells; H1299 p53-A138V BP100-luciferase reporter, luminescence, 24 h; Potency, µM (doses to about 92.2 µM), for inactives: top-dose activity change, positive = activation, hits mostly activators; 320,000 compounds, 0.063% hits; AID 504706; further: % of control where 0% means no effect; nearly all actives have a fitted effect of over 45% in size
#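 p53-null H1299 cells stably carrying temperature-sensitive p53-A138V and a BP100-luciferase reporter were pinned with compounds (4-point, 1:5 series) and held 24 hrs at 37 deg C. Luminescence was read 10 min after detection reagent.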
# ELG1 repair inh: inhibitors of ELG1-dependent DNA repair in HEK293T cells. 330,000 compounds, 2.3% hits. HEK293T ELG1-luciferase reporter, luminescence, 16 h; DNA damage induced by 5-fluorouridine. Potency, µM (doses to about 46.1 µM), for inactives: at the top dose activity change, negative = inhibition, hits mostly inhibitors. AID 504467; further: on the % scale 0 is the no-effect control and ±100 the full control effect; nearly all actives have a fitted effect of over 55% in size
#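 Luminescence from the luciferase reporter, measured 30 min after ONE-Glo reagent at room temperature, was the read-out. Beforehand, 2,000 cells per well were exposed for 16 hr at 37 °C to 5-fluorouridine together with compound or vehicle.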
# ELG1 genotoxic: genotoxicity induction in ELG1-luciferase HEK293T cells. 330,000 compounds, 1.3% hits. AID 504466. HEK293T ELG1-luciferase reporter, luminescence, 16 h. Potency, µM (series often up to 46 µM), inactives show at the top dose activity change, positive = activation, hits mostly activators; further: % of control where 0% means no effect; nearly all actives have a fitted effect of over 60% in size
#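 Step 1: seed 2,000 HEK293T ELG1-luciferase cells per well. Step 2: add compound or DMSO, incubate 16 hr at 37 °C. Step 3: ONE-Glo, 30 min at room temperature, read luminescence.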
# Starred values were filed as active, the others as inactive; ? = inconclusive; nt = not tested or not shown. The call rests on the fitted dose curve; in most records, active means well fitted curve in the direction sought with a large enough effect; inconclusive means small, poorly fitted or top-dose-only effect, or another doubt; inactive means no such curve, though single readings can be large; an effect the other way counts as inactive or inconclusive. Potency means the concentration at half of the fitted maximal effect.
SMILES,SW480 rerep,MCF10A rerep,A-T KAP1 phos,p53 reactivation,ELG1 repair inh,ELG1 genotoxic
Cc1cc(=O)cc(C)n1-c1ccccc1Br,-0.5%,-3.6%,-3.8%,nt,2.9%,0.8%
O=C(NCCCN1CCCC1=O)c1cc(-c2ccc(F)cc2)nc2ccccc12,-1.0%,?,17.7%,-1.3%,18.3µM*,-5.4%
Cc1ccc(C#CC[N+]2(CC#Cc3ccc(C)cc3)CCCCC2)cc1,-1.7%,-4.9%,5.1%,-9.5%,11.6µM*,-9.6%
CCCc1nc2oc3c(NCC4CCCO4)ncnc3c2c2c1COC(C)(C)C2 (configuration not stated),-7.9%,15.9%,5.8%,2.7%,-15.5%,2.4%
C=C1C(=O)O[C@@H]2[C@@H]1CC/C(C)=C\CC[C@@]1(C)O[C@H]21,6.8%,11.9µM*,nt,nt,nt,nt
Cc1c(I)c(=O)n(-c2ccccc2)n1C,-7.5%,-1.3%,nt,nt,nt,nt
Cc1ccnc(SCc2cc(=O)c(OC(=O)c3ccc(Cl)c([N+](=O)[O-])c3)co2)n1,-2.0%,2.3%,-2.7%,-5.1%,20.6µM*,2.7%
CN(CC(=O)Nc1ccc(F)cc1)C(=O)c1ccc(N2C(=O)CCC2=O)cc1,11.8%,1.4%,0.0%,-0.1%,11.2%,-2.6%
COc1ccc(/C=N/Nc2nncn2N)cc1Br,14.5%,-6.5%,18.9%,-13.7%,3.5%,8.5%
COc1ccc(C(=O)Nc2nnc(Cc3ccc(OC)c(OC)c3)s2)c(OC)c1,-2.7%,7.9%,3.6%,nt,-19.4%,12.1%
Cc1nn(-c2ccccc2)c(C)c1C(=O)OCC(=O)N(C)c1c(N)n(Cc2ccccc2)c(=O)[nH]c1=O,-6.2%,-3.9%,-1.7%,1.7%,1.1%,-1.2%
Cc1cc(S(=O)(=O)Nc2ccc3cn[nH]c3c2)c(C)cc1Cl,4.9%,-2.4%,6.1%,-2.3%,-5.2%,-0.8%
O=S(=O)(Nc1ccc2c(c1)OCCO2)c1cccs1,-0.4%,-1.1%,6.8%,2.3%,?,7.31µM*
CCOC(=O)c1cc2sccc2n1Cc1ccccc1,-2.5%,14.0%,?,0.0%,-0.2%,-1.1%
O=C1NC(Cc2c[nH]c3ccccc23)C(=O)N1Cc1ccc(CN2C(=O)NC(Cc3c[nH]c4ccccc34)C2=O)cc1 (configuration not stated),26.6%,20.6µM*,5.9%,-2.3%,-19.1%,-8.6%
O=C(OCC(=O)N1CCc2ccccc21)c1c2c(nc3ccccc13)CCCCC2,-2.7%,10.3µM*,-6.1%,10.1%,23.1µM*,-10.7%
CCCN1C(=O)/C(=C/c2ccc(N3CCOCC3)cc2)NC1=S,2.4%,15.3%,0.0%,0.6%,-21.7%,-3.5%
CC1CCC(O)C/C1=C\C=C1/CCCC2(C)C1CCC2C(C)/C=C/C(C)C(C)C (configuration not stated),?,21.1µM*,nt,nt,nt,nt
O=S(=O)(NCc1ccncc1)c1ccc(S(=O)(=O)NCC2CCCO2)cc1 (configuration not stated),19.3%,6.51µM*,3.6%,4.5%,?,-7.3%
O=C(c1[nH]ncc1-c1ccccc1)C1CO1 (configuration not stated),?,?,4.0%,19.1%,?,16.8%
O=S(=O)(NC1CC1)c1ccc(Br)cc1N1CCC[C@H]1CO,-2.1%,25.3%,nt,nt,nt,nt
CCCCN(CCCC)C(=O)CSc1nnc(-c2cc(OC)c(OC)c(OC)c2)o1,-0.1%,-3.9%,-5.3%,-5.9%,10.3µM*,-20.1%
Nc1c(Br)cc(Br)c2c1C(=O)c1c(cccc1S(=O)(=O)O)C2=O,-23.3%,-16.3%,nt,nt,nt,nt
COc1ccc(NC2=C(NCCO)C(=O)c3ccccc3C2=O)cc1,18.4µM*,?,-2.0%,?,?,-2.6%
Cc1c(C(=O)C(=O)N2CC=C(c3ccccc3)CC2)c2ccccc2n1C,7.31µM*,2.31µM*,-5.3%,-12.3%,-13.3%,-1.3%
SMILES,SW480 rerep,MCF10A rerep,A-T KAP1 phos,p53 reactivation,ELG1 repair inh,ELG1 genotoxic
Cc1ccc(C(=O)Nc2cccc(C(O)c3ccccc3)c2)cc1 (configuration not stated),-21.4%,-0.6%,nt,nt,nt,nt
Cc1cc(C(=O)N/N=C/c2ccc(C)s2)n[nH]1,-7.5%,0.3%,3.7%,?,?,?
Cc1cccc(C(=O)OCC(=O)Nc2c(C)n(C)n(-c3ccccc3)c2=O)c1,-2.9%,1.9%,9.8%,-4.0%,10.4%,1.3%
Nc1ccc2oc(-c3ccccc3Cl)cc(=O)c2c1O,-4.7%,-11.2%,-11.3%,?,?,16.4µM*
COc1cc2[nH]c(C(=O)N3CC(C)OC(C)C3)cc2c(OC)c1OC (configuration not stated),5.7%,?,11.8%,-2.9%,11.9%,2.2%
O=c1ccc2cc(S(=O)(=O)N3CCN(c4ccccc4)CC3)ccc2[nH]1,-10.8%,-0.6%,-9.0%,12.6%,12.9%,-2.0%
COc1ccc(CS(=O)(=O)/C(Cl)=C(/Cl)C(=O)Nc2ccc(OC)nc2)cc1,0.82µM*,0.411µM*,nt,-15.0%,?,?
COc1cc(C#Cc2c(C=O)n(C)c3ccccc23)cc(OC)c1,8.2µM*,5.8µM*,?,-3.1%,?,-6.5%
COc1ccccc1C1OC2=C(Nc3ccc([N+](=O)[O-])cc3N2)C1=O (configuration not stated),-3.9%,-4.7%,-1.7%,5.8%,23.1µM*,-10.7%
CN(C)c1ccc(C(=O)c2ccc(N(C)C)c3ccccc23)cc1,0.411µM*,0.206µM*,nt,?,?,?
CC1(C)CC(=O)C2=C(C1)c1c(ccc3ncccc13)NC2c1cccs1 (configuration not stated),?,9.2µM*,1.0%,6.1%,18.9%,?
COc1cc(OC)cc(-c2nnc(SCC(=O)N(Cc3ccccc3)C(C)(C)C)o2)c1,22.6%,27.8%,5.1%,-3.2%,23.1µM*,-29.6%
Fc1ccccc1-c1nnc2n1N=C(c1ccc(OC(F)F)c(OCC3CC3)c1)CS2,-5.3%,-17.8%,6.8%,9.5%,?,4.9%
CCN(C(=O)COC(=O)c1cc2ccccc2cc1OC)c1c(N)n(Cc2ccccc2)c(=O)[nH]c1=O,-15.9%,-8.4%,nt,nt,nt,nt
COc1cccc(/C=N/NC(=O)c2cc(-c3ccccn3)nc3ccccc23)c1O,1.64µM*,-2.7%,-5.7%,?,?,5.1%

# Screening results deposited in PubChem BioAssay by National Center for Advancing Translational Sciences (NCATS).
